Laboratory results taken from PubChem BioAssay (Tox21).
Inconclusive results are not listed. Calls of active or inactive are those of the source. Unless noted, calls follow the shape of the dose curve; as a rule, active = well fitted curve in the direction sought with a large enough effect in the repeat runs; inconclusive = weak or mixed curves; inactive = no such curve, though single readings can be large; an effect the other way counts as inactive or inconclusive.

Experiments:
[1] = biological target: Retinoic acid receptor RXR-alpha (Homo sapiens) (UniProt P19793); assay: qHTS assay to identify small molecule agonists of the RXR signaling pathway (AID 1159527; calls by dose curve; also: nearly all actives have a fitted effect of over 35% in size)
Summary of the method: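 Reporter activation is measured as beta-lactamase activity via FRET substrate cleavage (emission 460/530 nm) in HEK 293T cells expressing an RXR-alpha-driven bla construct, following 16 hr compound exposure at 37 C.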

[2] = qHTS assay to identify small molecule agonists of the RXR signaling pathway - cell viability counter screen (AID 1159529); also: series mostly up to about 77 µM; nearly all actives have a fitted effect of over 50% in size
Summary of the method: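 Tox21 10K compounds were tested for cytotoxicity against GeneBLAzer RXR-alpha HEK 293T cells grown in 2% charcoal-stripped FBS. Exposure lasted 16 hr at 37 C, 5% CO2; viability read by CellTiter-Glo luminescence.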

[3] = qHTS assay to identify small molecule antagonists of the retinoid acid receptor (RAR) signaling pathway - cell viability counter screen (AID 1159551); also: nearly all actives have a fitted effect of over 35% in size
Summary of the method: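 Viability of C3RL4 cells is quantified from ATP by luminescence after 6 h treatment at 37 C with compounds and 1 uM retinol.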

[4] = qHTS assay to identify small molecule antagonists of the estrogen related receptor (ERR) signaling pathway from Tox21 library - cell viability counter screen (AID 1224834); also: nearly all actives have a fitted effect of over 30% in size
Summary of the method: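 In this quantitative HTS format, ERR cells receive compounds in DMSO and are incubated for 17.5 h at 37 C. Live-cell protease activity is then detected with CellTiter-Fluor.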

[5] = biological target: Luciferin 4-monooxygenase (Photinus pyralis) (UniProt P08659); assay: qHTS assay to identify small molecule inhibitors of firefly luciferase (AID 1224835); also: nearly all actives have a fitted effect of over 25% in size; also: potency is read from the fitted curve at half-maximal effect; as to activity change, negative = inhibition: series mostly up to about 120 µM
Summary of the method: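 Quantitative HTS format; KM concentrations of both substrates. Purified P. pyralis FLuc activity quantified from luminescence images.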

[6] = qHTS assay to identify small molecule agonists of the constitutive androstane receptor (CAR) signaling pathway - cell viability counter screen (AID 1224836); also: series mostly up to about 92 µM; nearly all actives have a fitted effect of over 45% in size
Summary of the method: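 Fluorescence from CellTiter-Fluor indicates live cells after 23 h exposure. The human hepatoma line expresses hCAR and a CYP2B6-2.2kb reporter. Incubation medium contains 0.75 uM PK11195 (final).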

[7] = qHTS assay to identify small molecule antagonists of the constitutive androstane receptor (CAR) signaling pathway - cell viability counter screen (AID 1224837); also: series mostly up to about 92 µM; nearly all actives have a fitted effect of over 45% in size
Summary of the method: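 In quantitative HTS format, compounds at 15 concentrations were applied to HepG2 cells double-transfected with hCAR and CYP2B6-2.2kb under 50 nM CITCO stimulation; live-cell protease activity was read after 23 hr via CellTiter-Fluor.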

[8] = biological target: Nuclear receptor subfamily 1 group I member 3 (Homo sapiens) (UniProt Q14994); assay: qHTS assay to identify small molecule agonists of the constitutive androstane receptor (CAR) signaling pathway (AID 1224839);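 also: HepG2 cells stably carrying human CAR and a CYP2B6 luciferase reporter; series mostly up to about 92 µM; nearly all actives have a fitted effect of over 15% in size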
Summary of the method: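 Stable hCAR/CYP2B6-2.2kb HepG2 line in DMEM with 10% FBS; compounds (15 concentrations) and 0.75 uM PK11195 final, 24 h at 37 C/5% CO2, then ONE-Glo luminescence after 30 min.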

[9] = qHTS assay to identify small molecule antagonists of the estrogen related receptor signaling pathway with the pleiotropic PPARgamma coactivator (PGC) from Tox21 10K library - cell viability counter screen (AID 1224840; active = well fitted cell-killing curve with a large enough effect in the repeat runs, not every such curve was filed as active; also: nearly all actives have a fitted effect of over 40% in size)
Summary of the method: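 Viability counter screen, PGC/ERR cells: 17.5 h compound exposure at 37 C, CellTiter-Fluor fluorescence endpoint.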

[10] = biological target: Nuclear receptor subfamily 1 group I member 3 (Homo sapiens) (UniProt Q14994); assay: qHTS assay to identify small molecule antagonists of the constitutive androstane receptor (CAR) signaling pathway (AID 1224838); also: nearly all actives have a fitted effect of over 40% in size
Summary of the method: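 CITCO-stimulated (50 nM final) HepG2 cells stably transfected with hCAR and CYP2B6-2.2kb luciferase were exposed to compounds at 15 concentrations for 24 h at 37 C/5% CO2. A luciferase reagent was added and luminescence recorded after 30 min.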

[11] = qHTS assay to identify small molecule antagonists of the estrogen related receptor signaling pathway with the pleiotropic PPARgamma coactivator (PGC) from Tox21 10K library (AID 1224841; call rule not given here; also: series mostly up to about 92 µM; actives are mostly falling curves and most rising ones were filed inactive; nearly all actives have a fitted effect of over 50% in size)
Summary of the method: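 In the PGC/ERR line, DMSO solutions of test chemicals are pin-delivered to 2,000 cells/well six hours after dispensing. Following eighteen hours' incubation, One-Glo reagent is added and luminescence recorded.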
% is scaled to controls: 0 for no effect and ±100 for the full control effect.

Chain of Retinoic acid receptor RXR-alpha (Homo sapiens) (P19793 whole entry, looked up): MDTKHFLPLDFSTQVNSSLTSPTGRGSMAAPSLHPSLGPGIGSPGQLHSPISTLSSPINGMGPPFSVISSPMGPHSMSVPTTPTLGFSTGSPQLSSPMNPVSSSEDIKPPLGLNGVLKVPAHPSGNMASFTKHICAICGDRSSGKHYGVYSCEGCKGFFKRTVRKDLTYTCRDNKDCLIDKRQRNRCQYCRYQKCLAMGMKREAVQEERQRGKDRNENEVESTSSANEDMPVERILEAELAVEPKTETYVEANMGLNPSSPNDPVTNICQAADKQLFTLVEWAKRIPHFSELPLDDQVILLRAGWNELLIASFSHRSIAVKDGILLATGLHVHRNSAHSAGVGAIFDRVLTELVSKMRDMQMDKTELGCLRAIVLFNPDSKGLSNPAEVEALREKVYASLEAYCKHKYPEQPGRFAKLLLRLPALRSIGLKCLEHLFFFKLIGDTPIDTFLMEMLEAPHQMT
Chain of Luciferin 4-monooxygenase (Photinus pyralis) (P08659 whole entry, looked up): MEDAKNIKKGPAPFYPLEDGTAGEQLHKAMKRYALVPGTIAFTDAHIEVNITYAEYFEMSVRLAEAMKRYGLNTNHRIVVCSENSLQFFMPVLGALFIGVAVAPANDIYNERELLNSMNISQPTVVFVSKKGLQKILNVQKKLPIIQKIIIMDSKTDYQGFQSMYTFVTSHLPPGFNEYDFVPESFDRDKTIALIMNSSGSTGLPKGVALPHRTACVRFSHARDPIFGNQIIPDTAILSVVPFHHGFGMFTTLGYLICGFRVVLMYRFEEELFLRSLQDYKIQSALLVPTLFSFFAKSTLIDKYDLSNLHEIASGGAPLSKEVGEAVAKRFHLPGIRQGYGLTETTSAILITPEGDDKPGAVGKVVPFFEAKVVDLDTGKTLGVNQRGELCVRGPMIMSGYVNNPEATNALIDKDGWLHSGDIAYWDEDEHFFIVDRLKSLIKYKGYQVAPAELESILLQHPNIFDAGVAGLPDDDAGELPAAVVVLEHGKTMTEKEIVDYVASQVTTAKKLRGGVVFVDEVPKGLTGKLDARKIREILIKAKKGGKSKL
Chain of Nuclear receptor subfamily 1 group I member 3 (Homo sapiens) (Q14994 whole entry, looked up): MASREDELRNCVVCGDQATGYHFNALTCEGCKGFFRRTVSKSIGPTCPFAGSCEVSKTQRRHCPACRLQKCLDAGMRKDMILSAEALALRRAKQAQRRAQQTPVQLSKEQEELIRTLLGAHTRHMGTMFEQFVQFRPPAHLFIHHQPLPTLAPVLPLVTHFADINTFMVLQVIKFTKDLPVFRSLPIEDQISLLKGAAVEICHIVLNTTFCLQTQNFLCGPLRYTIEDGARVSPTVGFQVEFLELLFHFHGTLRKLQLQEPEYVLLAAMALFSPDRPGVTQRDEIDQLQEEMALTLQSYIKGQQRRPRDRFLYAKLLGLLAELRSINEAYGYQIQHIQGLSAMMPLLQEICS

Nc1nc(F)nc2c1ncn2[C@@H]1O[C@H](CO)[C@@H](O)[C@@H]1O
inactive: Potency [1] | Potency [2] | outcome [3] | Potency [4] | Potency [5] | outcome [6] | outcome [7] | Potency [8] | outcome [9]

CCCCCOC(=O)Nc1nc(=O)n([C@@H]2O[C@H](C)[C@@H](O)[C@H]2O)cc1F
inactive: Potency [1] | Potency [2] | outcome [3] | Potency [4] | Potency [5] | outcome [6] | outcome [7] | Potency [10] | Potency [8] | outcome [9]

CCCCCCCCCCC1CO1 (configuration not stated)
inactive: Potency [1] | Potency [2] | outcome [3] | Potency [4] | Potency [5] | outcome [6] | outcome [7] | Potency [10] | Potency [8] | outcome [9]

OCC(O)[C@@H](O)[C@H](O)[C@H](O)CO[C@H]1O[C@H](CO)[C@@H](O)[C@H](O)[C@H]1O (some centres not stated)
inactive: Potency [1] | Potency [2] | outcome [3] | Potency [4] | Potency [5] | outcome [6] | outcome [7] | outcome [9]

CCCCCCCCCCCCCCCCCC(=O)OCCCCCCCCCCCCCC(C)C
inactive: Potency [1] | Potency [2] | outcome [3] | Potency [4] | Potency [5] | outcome [6] | outcome [7] | outcome [9]

CCN1CCN(c2cc3c(cc2F)c(=O)c(C(=O)O)cn3C2CC2)CC1
inactive: Potency [1] | Potency [2] | outcome [3] | Potency [4] | Potency [5] | outcome [6] | outcome [7] | Potency [10] | Potency [8] | outcome [9]

C=C(C)C(=O)OCCCCCCCCCCCCCCCCCC
inactive: activation [1] 6.68% [at 15.8 µM] | activity change, negative = cytotoxicity [2] 15.1% [at 15.8 µM] | activity change, negative = cytotoxicity [3] -0.339% [at 19 µM] | viability change, negative = cytotoxic [4] -0.607% [at 19 µM] | activity change, negative = inhibition [5] -0.803% [at 23.6 µM] | viability change, negative = cytotoxic [6] 1.14% [at 19 µM] | activity change, negative = cytotoxicity [7] 4.26% [at 19 µM] | viability change, negative = cytotoxic [9] 1.61% [at 19 µM]

CC(C)CCOC(=O)CC(C)C
inactive: Potency [1] | Potency [2] | outcome [3] | Potency [4] | Potency [5] | outcome [6] | outcome [7] | Potency [10] | Potency [8] | outcome [9]

NCCN1CCNC1=O
inactive: Potency [1] | Potency [2] | outcome [3] | Potency [4] | Potency [5] | outcome [6] | outcome [7] | Potency [10] | Potency [8] | outcome [9]

C=C[Si](OC)(OC)OC
inactive: Potency [1] | Potency [2] | outcome [3] | Potency [4] | Potency [5] | outcome [6] | outcome [7] | Potency [10] | Potency [8] | outcome [9]

COCc1ccc(COC)cc1
inactive: Potency [1] | Potency [2] | outcome [3] | Potency [4] | Potency [5] | outcome [6] | outcome [7] | Potency [10] | Potency [8] | outcome [9]

Cc1cc(C)c(NC(=O)CN(CC(=O)O)CC(=O)O)c(C)c1Br
inactive: Potency [1] | Potency [2] | outcome [3] | Potency [4] | Potency [5] | outcome [6] | outcome [7] | Potency [8] | outcome [9]

CC/C=C\CCCCO
inactive: Potency [1] | Potency [2] | outcome [3] | Potency [4] | Potency [5] | outcome [6] | outcome [7] | outcome [9]

CC(C)N1C(=O)c2ccccc2C1=O
inactive: Potency [1] | Potency [2] | outcome [3] | Potency [4] | Potency [5] | outcome [6] | outcome [7] | Potency [10] | Potency [8] | outcome [9]

c1ccc(CCCc2ccccn2)cc1
active: Potency [5] 31.7 µM
inactive: Potency [1] | Potency [2] | outcome [3] | Potency [4] | outcome [6] | outcome [7] | Potency [10] | outcome [9] | Potency [11]

CC(C)CCCCCCN
inactive: Potency [1] | Potency [2] | outcome [3] | Potency [4] | Potency [5] | outcome [6] | outcome [7] | Potency [10] | Potency [8] | outcome [9]

OCCN1C[C@H](O)[C@@H](O)[C@H](O)[C@H]1CO
inactive: Potency [1] | Potency [2] | outcome [3] | Potency [4] | Potency [5] | outcome [6] | outcome [7] | outcome [9]

CN(C)CCn1nnnc1SCC1=C(C(=O)O)N2C(=O)[C@@H](NC(=O)Cc3csc(N)n3)[C@H]2SC1
inactive: Potency [1] | Potency [2] | outcome [3] | Potency [4] | Potency [5] | outcome [6] | outcome [7] | Potency [10] | Potency [8] | outcome [9]

CCN(CC)S(=O)(=O)c1ccc(C(=O)O)cc1
inactive: Potency [1] | Potency [2] | outcome [3] | Potency [4] | Potency [5] | outcome [6] | outcome [7] | Potency [10] | Potency [8] | outcome [9]

CC(C)CCCC(C)CCCC(C)CCCCC(C)CCCC(C)CCCC(C)C (configuration not stated)
inactive: Potency [1] | Potency [2] | outcome [3] | Potency [4] | Potency [5] | outcome [6] | outcome [7] | Potency [10] | Potency [8] | outcome [9]

OCC(CO)(CO)COCC(CO)(CO)CO
inactive: Potency [1] | Potency [2] | outcome [3] | Potency [4] | Potency [5] | outcome [6] | outcome [7] | Potency [10] | Potency [8] | outcome [9]

O=c1[nH]c(=O)n([C@H]2O[C@H](CO)[C@@H](O)[C@@H]2O)cc1/C=C\Br
inactive: Potency [1] | Potency [2] | outcome [3] | Potency [4] | Potency [5] | outcome [6] | outcome [7] | Potency [10] | Potency [8] | outcome [9]

NC(=O)CCCCC1CCSS1 (configuration not stated)
inactive: Potency [1] | Potency [2] | outcome [3] | Potency [4] | Potency [5] | outcome [6] | outcome [7] | Potency [10] | Potency [8] | outcome [9]

C/C=C1\C(=O)C[C@H]2[C@@H]3CCC4=CC(=O)CC[C@]4(C)[C@H]3CC[C@]12C
inactive: Potency [1] | Potency [2] | outcome [3] | Potency [4] | Potency [5] | outcome [6] | outcome [7] | Potency [10] | outcome [9]
